Source: PubChem BioAssay
Pf growth 48h – inhibits P. falciparum growth in the first generation, 48 h | P. falciparum luciferase growth in erythrocytes, 48 h | Potency, µM (titrated, usually from 28.7 µM), inactives show top-dose activity change, negative = inhibition, actives largely listed as inhibitors | 310,000 compounds, 5.9% hits | AID 504832; also: potency is read from the fitted curve at half-maximal effect
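Luciferase-expressing parasites in RBCs, 2% Hct / 0.1% parasitemia final; RPMI 1640 + 0.5% Albumax; 37 C, 5% CO2, one generation; luminescence read-out, lower signal = inhibition.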
Pf growth 96h – P. falciparum growth inhibition at 96 hours. P. falciparum luciferase reporter growth, 96 h. Potency, µM (top dose mostly 28.7 µM), for inactives: top-dose activity change, negative = inhibition, most hits filed as inhibitors. 320,000 compounds, 6.9% hits. AID 504834; also: potency is read from the fitted curve at half-maximal effect
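96 h incubation, 37 C, 5% CO2, of luciferase-reporter P. falciparum-infected RBCs (2% hematocrit, 0.05% parasitemia final) with test compounds; endpoint luminescence.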
HCMV inh – inhibitors of human cytomegalovirus | activity change, negative = inhibition, % at 57.5 µM | HFF cells, HCMV-luciferase reporter, 72 h; stronger effect = lower value | AID 1259415 | 410,000 compounds, 4.5% hits; in the data active = activity change below about -60%; inconclusive = no clear call, values can overlap the other calls; inactive = above about -39%
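Two compound doses tested in HFFs infected with HCMV-luciferase, MOI 1 PFU/cell, 72 h at 37C. Lysate luminescence read with OneGlo; data normalized against buffer-only and 10uM Salinomycin inhibitor controls.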
FBPA Giardia inh – blocks Giardia fructose-bisphosphate aldolase activity; Potency, µM (top dose mostly 59.6 µM), for the others: at the top dose activity, negative = inhibition, most hits filed as inhibitors; 290,000 compounds, 0.71% hits; AID 2451; A8B2U2; purified Giardia FBPA; also: potency is read from the fitted curve at half-maximal effect; nearly all actives have a fitted effect of over 55% in size
Target sequence (A8B2U2 whole entry, looked up): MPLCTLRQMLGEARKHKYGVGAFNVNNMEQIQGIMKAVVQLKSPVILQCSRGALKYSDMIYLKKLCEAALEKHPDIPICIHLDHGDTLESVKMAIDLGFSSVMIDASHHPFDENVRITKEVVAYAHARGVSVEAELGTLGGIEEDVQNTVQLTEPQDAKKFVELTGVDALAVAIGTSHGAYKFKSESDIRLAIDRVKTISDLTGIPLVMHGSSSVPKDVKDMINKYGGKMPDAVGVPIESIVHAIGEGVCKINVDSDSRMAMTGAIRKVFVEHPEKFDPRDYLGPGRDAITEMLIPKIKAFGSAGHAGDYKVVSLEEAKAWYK
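40 nM FBPA preincubated 10 min at RT with compound (up to 57.5 uM final), then substrate plus GAPDH/TPI/NAD/arsenate coupling and diaphorase/resazurin added. Fluorescence read after 20 min at RT, 525/598 nm.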
Sm TGR inh – inhibitors of Schistosoma mansoni thioredoxin glutathione reductase; Q962Y6; purified TGR, DTNB reduction, TNB absorbance 405 nm; Potency, µM (doses to about 114 µM), inactives show at the highest dose activity change, negative = inhibition, hits mostly inhibitors; 360,000 compounds, 3% hits; also: potency is read from the fitted curve at half-maximal effect; nearly all actives have a fitted effect of over 60% in size
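First, TGR (20 nM dispensed) and NADPH were mixed with compound. Second, a 15 min room-temperature incubation followed. Third, further NADPH and then DTNB were added to start the reaction. Finally, TNB absorbance was monitored kinetically.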
Numbers without * were called inactive; u = inconclusive; x = no result shown; ! = not confirmed by another sample; [ ] = another dose, or the depositor's remark. Only some compounds are listed: those with a hit (about 14% of all), similar ones and a draw of the others. Unless noted, calls follow the shape of the dose curve; as a rule, active = well fitted curve in the direction sought with a large enough effect; inconclusive = small, poorly fitted or top-dose-only effect, or another doubt; inactive = no such curve, though single readings can be large; an effect the other way counts as inactive or inconclusive. % is scaled to controls: 0 for no effect and ±100 for the full control effect.

SMILES	Pf growth 48h	Pf growth 96h	HCMV inh	FBPA Giardia inh	Sm TGR inh
CN(C)c1ccc(C(=C2C=CC(=[N+](C)C)C=C2)c2ccccc2)cc1	7.6µM*	3.8µM*	x	7%	x
CC(Sc1nc(C(F)(F)F)nc2ccccc12)C(=O)NC1CCCC1 (centres undefined)	u	u	-19	x	10%
O=C(Nc1ccc(N2CCN(Cc3ccccc3Cl)CC2)cc1)c1cccnc1	u	7%	-64*	9%	1%
CCOC(=O)[C@]12CCCC=C1N(CCc1ccc(OC)c(OC)c1)C(=O)[C@H](CC(=O)N1CCCC1)C2	x	x	21	x	x
O=c1[nH]c2ccccc2cc1CN(c1ccccc1)S(=O)(=O)c1ccccc1	-9%	7%	-64*	-5%	6%
COCCn1c(=O)c(-c2ccccc2)nc2cnc(Oc3ccccc3)nc21	x	x	x	-6%	x
COc1ccccc1C(=O)Nc1nnc(S(=O)(=O)N2CCCCC2)s1	-10%	35%	-73*!	-6%	-7%
CCCN(CC)c1ncnc2[nH]ncc12	x	x	-65*	x	x
Cc1ccc(S(=O)(=O)N2CCCCC2)cc1NC(=O)c1ccccc1Cl	x	x	19	x	x
O=C(CN(CC(=O)Nc1ccc(F)cc1)CC(=O)Nc1ccc(F)cc1)Nc1ccc(F)cc1	x	x	52	x	x
CC1Cc2nc(SCC(=O)Nc3ccc4c(c3)OCO4)n(Cc3ccccc3)c(=O)c2S1 (centres undefined)	2.3µM*	-5%	56	-3%	1%
COc1cc2cc(CN(CCc3cccc(C)c3)C(=S)NCCCN(C)C)c(=O)[nH]c2cc1OC	13µM*	32%	-90*	6%	-18%
O=C(CN1CCN(C(=O)c2ccc(-c3nc4ccccc4s3)o2)CC1)Nc1ccccc1Cl	u	u	27	x	-14%
COc1ccc(-n2c(C)cc(C(=O)COC(=O)c3ccc(O)cc3O)c2C)cc1	7.4µM*	12µM*	-81*	x	-14%
CN(CCCC(=O)N1CCN(c2ncccn2)CC1)S(=O)(=O)c1ccc(F)cc1	x	x	0	x	x
Cc1ccc(C(=O)NCC(=O)Nc2ccncc2)cc1C	39%	-42%	-74*	0%	-23%
C=CCOC(=O)C1=C(C)NC(SCC(=O)Nc2nccs2)=C(C#N)C1c1ccc(Cl)cc1 (centres undefined)	2.1µM*	2.1µM*	-32	-1%	-31%
COC(=O)[C@@]1(Cc2ccccc2-c2ccco2)C=C[C@H](C)[C@@H](c2ccccc2)N1C(=O)C(F)(F)F	x	x	x	3%	x
COc1ccc(Cl)cc1C(=O)NCc1ccco1	u	4%	u	0%	45µM*
Cc1cc(C(F)(F)F)nc(SCC(=O)Nc2c(C)n(C)n(-c3ccccc3)c2=O)n1	16%	-21%	31	6%	5%
O=C(COC(=O)c1ccc(S(=O)(=O)N2CCCCC2)cc1)NCc1ccc(F)cc1	u	9%	-23	x	0%
O=C(Nc1ccccc1)/C(=C/c1ccc2c(c1)OCO2)NC(=O)c1ccco1	-3%	-11%	-20	-3%	-7%
CCN(CC)S(=O)(=O)c1ccc2c(c1)N(CC(=O)Nc1cccnc1Cl)C(=O)CO2	-4%	14%	31	7%	5%
CC(NC(=O)Nc1ccc(Cl)cc1)c1ccccc1 (centres undefined)	24%	10µM*	-24	5%	-22%
CN(C)c1ncc2nc(-c3cc(F)cc(F)c3)c(=O)n(-c3ccccc3)c2n1	x	x	x	8%	x
CCOc1ccccc1CNC(=O)c1ccc(NC(=O)C2=C(C)OCCS2)cc1	u	6.6µM*	-30	x	0%
O=C1NC(=O)N(Cc2ccc(F)cc2)C(=O)/C1=C\c1ccoc1	5%	36%	u	-4%	u
CCc1ccccc1N(C)C(=O)Nc1cn(CC(C)C)c(=O)c2ccccc12	x	x	-4	x	17%
